# From PubChem
# NPR2 activator – GC-B (human) receptor activation | HEK293-GC-B cells, CNP EC30, cGMP TR-FRET; 0% at EC30 CNP, 100% saturating CNP | activation, % at 10 µM | 370,000 tested, 0.11% active | AID 1920062;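 active = activation at 10 µM reaching about 35% in either raw or pattern-adjusted values, limit read from the data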
# MsrA inhibitor – inhibitors of bovine MsrA; purified bovine MsrA, absorbance read-out; 360,000 tested, 0.75% active; inhibition, % at 15.5 µM;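 note: 0% = vehicle wells with enzyme and 100% = reference inhibitor wells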
# NPR1 activator – GC-A (human) enzyme activation | P16066 | activation, % at 10 µM | 370,000 tested, 0.14% active | HEK293 GC-A cells, cGMP TR-FRET, EC30 ANP; 0% at EC30 ANP, 100% saturating ANP; in the data active = activation above about 40%
# MsrA act – bovine methionine sulfoxide reductase A activation | 360,000 tested, 0.3% active | activation, % at 10.6 µM | purified bovine MsrA, absorbance read-out | AID 602163; in the data active = activation above about 7.5%;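 note: 0% = vehicle and 100% = reference activator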
# MsrA inh confirm – bovine MsrA inhibition, confirmed; shares compounds with MsrA inhibitor; purified bovine MsrA, absorbance read-out; inhibition, % at 15.5 µM; 2,300 tested, 41% active; AID 651822;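 note: coupled to thioredoxin reductase with NADPH and selenocystamine and DMSO as substrate; 0% = vehicle only and 100% = full effect of reference inhibitor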
# * marks the source's active call; other numbers are inactive results; . = no result shown. This is a sample that favours compounds with a hit; in the whole collection about 1.2% have one here. Cut-off read from the data, not from the text of the source, unless noted: active = inhibition above about 4.5%; inactive = the rest.
SMILES,NPR2 activator,MsrA inhibitor,NPR1 activator,MsrA act,MsrA inh confirm
CCCOC(=O)/C(=C\C=C\c1ccccc1)NC(=O)c1ccccc1,4,2,-2,-16,.
CCOC(=O)/C(=C\C=C\c1ccccc1)NC(=O)c1ccccc1,0,6.8*,10,-13,6.1*
COc1ccc(C(=O)/C=C/c2ccsc2)cc1CSCC(=O)O,-6,4.7*,-5,-6,4
Cc1c(OCc2nn[nH]n2)ccc2c(-c3ccccc3)cc(=O)oc12,1,2,-2,-2,.
Cn1cnc([N+](=O)[O-])c1S(=O)(=O)Oc1ccccc1,5,17*,1,-3,12*
CC1(C)S/C(=N/N=C/c2ccco2)NC1=O,4,5.9*,1,-14,5.5*
O=C(COC(=O)c1ccc([N+](=O)[O-])s1)Nc1ccc(Cl)cn1,-2,1,-7,7,.
O=[N+]([O-])c1ccccc1Nc1ccccc1[N+](=O)[O-],-2,0,-10,2,.
CCC(=O)Nc1ccc2c(c1)C(=O)c1ccccc1C2=O,-4,0,11,0,.
COc1ccc(/C([O-])=C(/C(=S)Nc2ccc(C)c(C)c2)n2c[n+](C)c3ccccc32)cc1OC,.,4.8*,.,-6,2
CC1=C(C(=O)c2ccccc2)C(c2ccc(O)cc2)NC(=S)N1 (configuration not stated),11,5.4*,7,-4,1
COc1ccc(Cl)cc1C(=O)NCCS(=O)(=O)N1CCN(c2ccccc2F)CC1,1,-1,-1,-2,.
COc1ccc(/C=C2\SC(N3CCCCC3)=NC2=O)cc1,-9,5.9*,-17,-5,4.7*
COc1ccc(/C=C(/NC(=O)c2ccccc2)C(=O)N/N=C/c2ccc3c(c2)OCO3)cc1OC,-2,6.4*,5,-5,5.1*
C=CCN1C(=O)[C@@H](CC(=O)NCc2cccc3ccccc23)[C@]2(C(=O)OCC)CCCCC/C=C/12,-10,.,-3,.,.
COc1ccc(-c2cnc3c(NC=O)cc(-c4ccccc4)cn23)cc1OC,4,0,8,0,.
Cn1cnnc1Sc1ccc(/C=C/C(=O)c2ccc(O)cc2)cc1[N+](=O)[O-],5,5.7*,-1,-12,3
CCC(C)N(C(=O)CSc1nnc(-c2cccnc2)n1C1CCCCC1)C(C)CC (configuration not stated),2,.,1,.,.
C=CCN1[C@@H](CC(C)C)COc2cc(N3CCSCC3)ccc2S1(=O)=O,2,.,4,.,.
Cc1c(C(=O)N/N=C/c2ccc(O)cc2)sc(=S)n1C,4,5.8*,10,-6,4.8*
O=C(CSc1nnc(-c2ccc(Cl)cc2)n1-c1ccccc1)Nc1ccc2c(c1)OCCO2,-1,.,0,.,.
FC(F)(F)c1ccc(Cn2ccc3ccc(-c4ccc5ccn(Cc6ccc(C(F)(F)F)cc6)c5c4)cc32)cc1,1,.,2,.,.
COc1ccc(/C=C(\CC(=O)O)c2nc3ccccc3s2)cc1O,-3,5.6*,-2,-9,4
Cc1ccc(N=c2c([N+](=O)[O-])nn(-c3ccccc3)n2O)c(C)c1,-3,12*,0,-10,15*
CCOC(=O)[C@@H]1CSCCS(=O)(=O)N1C(=O)[C@H](CC(C)C)NC(=O)OC(C)(C)C,1,2,0,.,.
SMILES,NPR2 activator,MsrA inhibitor,NPR1 activator,MsrA act,MsrA inh confirm
CC(=O)c1ccc(-n2c(C)c(C(C)=O)c3cc(O)ccc32)cc1,-5,1,7,-3,.
c1nc(NCC2CC2)c2cc(-c3ccc4c(c3)OCO4)ccc2n1,15,.,7,.,.
Cc1[nH]n(-c2ccccc2)c(=O)c1C=Nc1ccc(S(=O)(=O)Nc2nccs2)cc1,-2,5.7*,-3,-3,3
O=C(N/N=C/c1ccc([N+](=O)[O-])o1)c1cc(-c2ccncc2)nc2ccccc12,-4,6.1*,-5,-10,2
Nc1ccc(-c2nc3ccc(N)cc3o2)cc1,.,4.8*,.,-2,5.4*
NC(=O)c1cc(S(=O)(=O)N2CCN(c3ccc([N+](=O)[O-])cc3)CC2)cs1,-17,7.8*,-46,-2,4.8*
COc1cccc(Nc2nc3ccccc3n3nnnc23)c1,-2,8.8*,-4,-2,7.9*
COc1cc(/C=C2\C(=O)ON=C2c2ccccc2)cc(Br)c1O,5,5.5*,15,-8,2
